We go through 48 molecules from PubChem BioAssay AID651814 (National Center for Advancing Translational Sciences (NCATS), 2012).

About 590 (28%) of roughly 2,100 compounds were called active. About 42% were inconclusive and are not listed. The call rests on the fitted dose curve; in most records, active means well fitted inhibition curve with a large enough effect; inconclusive means small, poorly fitted or top-dose-only effect; inactive means flat fitted curve, though single readings scatter. The list shows a part of the results.
Potency means the concentration at half of the fitted maximal effect.

Chain of DNA dC->dU-editing enzyme APOBEC-3F (Homo sapiens) (Q8IUX4 whole entry, looked up): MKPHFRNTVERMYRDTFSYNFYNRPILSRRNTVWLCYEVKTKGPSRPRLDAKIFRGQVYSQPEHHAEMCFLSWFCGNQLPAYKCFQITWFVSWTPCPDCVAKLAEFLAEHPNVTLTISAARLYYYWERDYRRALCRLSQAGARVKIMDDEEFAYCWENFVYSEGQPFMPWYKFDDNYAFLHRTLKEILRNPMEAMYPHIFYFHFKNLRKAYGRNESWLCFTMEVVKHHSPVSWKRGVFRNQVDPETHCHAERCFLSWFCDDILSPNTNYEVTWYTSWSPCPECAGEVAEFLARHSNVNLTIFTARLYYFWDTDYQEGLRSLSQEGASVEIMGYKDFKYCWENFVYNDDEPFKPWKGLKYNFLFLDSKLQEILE

This assay concerns the target DNA dC->dU-editing enzyme APOBEC-3F (Homo sapiens) (UniProt Q8IUX4). The assay is described as follows: qHTS for inhibitors of Vif-A3F interactions: Cherry picks. Further: nearly all actives have a fitted effect of over 70% in size.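 On max response: % of control where 0% means no effect; active compounds raise eYFP fluorescence by blocking Vif-driven A3F loss.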 The following applies: HeLa A3F-eYFP + Vif (tagged APOBEC3F with the HIV-1 protein that degrades it), eYFP fluorescence, 24 h. The source says:
The recent discovery and characterization of host restriction factors, which provide a potent defense to invading retroviruses, has provided new targets for antiviral drug development. APOBEC3G (A3G) and APOBEC3F (A3F) are potent cytidine deaminases that block HIV-1 replication; HIV-1 expresses the Vif protein, which counteracts A3G and A3F by binding to them and inducing their proteasomal degradation. The Vif-A3G and Vif-A3F interactions provide two potential targets for development of small molecules which can interfere with the ability of Vif to degrade A3G or A3F. […] To identify inhibitors that can interfere with Vif mediated degradation of A3G and A3F, we have developed Hela cell lines that stably express A3G or A3F tagged with eYFP at the C-terminal end (A3G-eYFP or A3F-eYFP, respectively) and Vif. In the absence of an inhibitor, Vif induces degradation of A3G-eYFP and A3F-eYFP, and the cells are not fluorescent. In the presence of an inhibitor, it is expected that Vif will be unable to degrade A3G-eYFP and/or A3F-eYFP, resulting in an increase in yellow fluorescence. In this assay, Vif A3F was screened against the cherry picks ordered from the MLSMR. NIH Chemical Genomics Center [NCGC] NIH Molecular Libraries Probe Centers Network [MLPCN] MLPCN Grant: MH093245 Assay Submitter (PI): Vinay Pathak, National Cancer Institute
A3F-Vif cells were harvested from T225 flask and resuspended in phenol free OPTI-MEM medium with 5% FBS. Then 5 uL of 140,000 cells/mL resuspended cells was dispensed into each well of low base Aurora COC 1,536-well plates (black walled, clear bottom) using a Multidrop Combi dispenser. After overnight culture at 37 deg C with 5% CO2, a total of 23 nL of compounds at 5 selected concentrations from the NPC or positive control (2 mM stock of MG132) in DMSO was transferred to each well of the assay plate using a pintool (Kalypsys, San Diego, CA), and the plates were further incubated at 37 deg C with 5% CO2 for 24 hours. After that, the plates were measured on Acumen Explorer (TTP Lab Tech). The fluorescence was detected by 488 nm/Ex and […].
(qHTS replaces the single test concentration by a dilution series.)
As to `O=c1[nH]c(=O)n(Cc2ccccc2Cl)c(O)c1/C=C1/C=CC=N1`, the Potency was 9.2 µM (active).

Consider `O=C1NC(=O)N(c2ccc3c(c2)OCO3)C(=O)/C1=C/c1ccc(N2CCCCC2)o1`, for which the Potency is 23.1 µM (active).

On to `O=C1NC(=O)N(Cc2ccc(F)cc2)C(=O)/C1=C\C=C\c1ccco1`, for which the max response was -29.5% (inactive).

Take `O=Cc1c(C(=O)O)n(Cc2ccc(Cl)cc2)c2ccccc12`: the Potency is 20.6 µM (active).

With `Cc1cc(/C=C2\C(=O)NC(=O)N(c3ccc(Br)cc3)C2=O)c(C)n1C`, the max response was -6.73% (inactive).

For `CCC(C)N1C(=O)/C(=C\c2ccc(N3CCCCCC3)cc2)C(=O)NC1=S` (stereo not drawn), the max response was -14.3% (inactive).

On to `Cc1ccc(/C=C2/C(=O)NC(=O)N(CCc3ccc(F)cc3)C2=O)s1`, for which the max response is -13.3% (inactive).

For `O=c1c2ccccc2nc(/C=C/c2ccc([N+](=O)[O-])o2)n1-c1ccc(O)cc1`, the Potency was 12.5 µM (active).

In the case of `CCN(CC)c1ccc(N=Cc2c(O)n(CCC3=CCCCC3)c(=O)[nH]c2=O)cc1`, the Potency was 3.66 µM (active).

As for `CCN(CC)c1ccc(N=Cc2c(O)n(Cc3ccccc3)c(=O)[nH]c2=O)cc1`, the Potency was 3.26 µM (active).

On to `CC1=CC(=Cc2sc3ccccc3[n+]2C)C=C(C)O1`, for which the Potency was 5.17 µM (active).

`CN1C(=O)C(=Cc2ccc(N3CCOCC3)o2)C(=O)N(C)C1=O`: the Potency was 18.4 µM (active).

In the case of `CCS(=O)(=O)N1N=C(c2cccc(NS(C)(=O)=O)c2)CC1c1ccccc1` (stereo not drawn), the Potency was 23.1 µM (active).

For `Cc1cc(N2CCCC2)ccc1C=C(C#N)C#N`, the Potency is 7.31 µM (active).

Turning to `Cc1nn(Cc2ccccc2)c(C)c1C(=O)OCC(=O)Nc1ccccc1SCC#N`, the Potency is 14 µM (active).

Regarding `CN1C(=O)C(=Cc2ccc(N3CCCCC3)o2)C(=O)N(C)C1=S`, the Potency is 5.17 µM (active).

As to `O=c1nc(/C=C/c2ccc(Cl)cc2Cl)cc(C(F)(F)F)[nH]1`, the max response was -25.1% (inactive).

For `COc1cc(C2C(C#N)=C(N)Oc3cc(O)ccc32)cc(OC)c1OC` (stereo not drawn), the Potency is 1.98 µM (active).

For the molecule `Cc1ccccc1-n1c(/C=C/c2ccc(N(C)C)cc2)nc2ccccc2c1=O`, the Potency is 3.26 µM (active).

`CCN(CC)c1ccc(/C=C2\C(=O)NC(=S)N(C)C2=O)o1`: the Potency was 14 µM (active).

For `CN1C(=O)C(=Cc2ccc(N3CCOCC3)o2)C(=O)N(C)C1=S`, the Potency was 23.1 µM (active).

Turning to `Cc1ccc(N2C(=O)NC(=O)/C(=C\C=C\c3ccco3)C2=O)cc1C`, the max response is -16.6% (inactive).

Take `CN1C(=O)/C(=C\c2ccc(N3CCCCC3)o2)C(=O)NC1=S`: the Potency was 14 µM (active).

For `CN1CCN(c2ccc(/C=C3\C(=O)NC(=S)N(c4cccc(Br)c4)C3=O)o2)CC1`, the Potency is 18.4 µM (active).

For `CCCCn1c(O)c(C(=O)/C=C/c2c[nH]c3ccccc23)c(=O)[nH]c1=O`, the Potency is 12.5 µM (active).

On to `CC(=O)OC1C2(CC3N4C(=O)C5(CO)SSC4(CC31O)C(=O)N5C)OC(C)C(C)(C)C2=O` (stereo not drawn), for which the Potency is 6.27 µM (active).

As to `O=c1[nH]c(CN2CC=C(c3ccccc3)CC2)nc2scc(-c3ccccc3)c12`, the Potency is 18.4 µM (active).

On to `CN1C(=O)/C(=C/c2ccc(N3CCCCCC3)o2)C(=O)NC1=S`, for which the Potency is 12.5 µM (active).

In the case of `COc1ccccc1-n1c(/C=C/c2ccc(O)cc2)nc2ccccc2c1=O`, the max response is -0.327% (inactive).

Take `CCCCNC(=O)/C(C#N)=c1\s/c(=C\c2ccccc2OC(F)F)c(=O)n1CCCOC`: the Potency is 16.4 µM (active).

As for `COCCNC(=O)c1c(NC(=O)c2ccc(Br)o2)n(Cc2ccccc2)c2nc3ccccc3nc12`, the max response is -6.71% (inactive).

Take `CN(C)c1ccc(/C=C/C=C2/C(=O)NC(=O)N(c3ccccc3)C2=O)cc1`: the Potency was 16.4 µM (active).

Turning to `CCN(CC)c1ccc(C=C2C(=O)N(C)C(=S)N(C)C2=O)o1`, the Potency is 3.96 µM (active).

For the molecule `CN1/C(=C\C=C2C(=O)NC(=O)NC2=O)C(C)(C)c2ccccc21`, the max response is -9.38% (inactive).

For the molecule `CCCCCn1c(NC(=O)c2ccco2)c(C(=O)OCC)c2nc3ccccc3nc21`, the Potency is 15.8 µM (active).

As for `Cc1cccc(-n2c(/C=C/c3c(C)[nH]c4ccccc34)nc3ccccc3c2=O)c1`, the Potency was 20.6 µM (active).

As to `CC/C(=N\NC(=O)c1ccccc1O)c1c(O)n(Cc2ccccc2)c(=O)[nH]c1=O`, the max response is -28.7% (inactive).

Turning to `O=C1NC(=O)N(Cc2ccc(F)cc2)C(=O)/C1=C\c1ccoc1`, the max response was -24.2% (inactive).

Consider `Cc1cccc(CN2CCCC(C(=O)c3cccc(OC(C)C)c3)C2)n1` (stereo not drawn), for which the max response was 3.61% (inactive).

With `O=C(Cc1ccccc1)c1ccccn1`, the Potency was 17.7 µM (active).

As to `COC(=O)C1=C(C)N(Cc2ccco2)C(=O)/C1=C\c1ccc(N(C)C)cc1`, the Potency is 13 µM (active).

As for `O=C1NC(=O)N(c2ccc3c(c2)OCO3)C(=O)/C1=C\c1ccc(N2CCCCC2)o1`, the Potency was 18.4 µM (active).

For the molecule `CC(C)CCCn1c(O)c(/C=C2/C=CC=N2)c(=O)[nH]c1=O`, the Potency is 18.4 µM (active).

Take `CC(C)c1ccc(N2C(=O)NC(=O)/C(=C\C=C\c3ccco3)C2=O)cc1`: the Potency was 17.7 µM (active).

Take `Nc1ccc2c3c(cccc13)-c1ccccc1-2`: the Potency is 4.11 µM (active).

As to `O=C1NC(=S)SC1=Cc1ccc(N(CCCl)CCCl)cc1`, the Potency is 14 µM (active).

As for `Cc1ccc(CNC(=O)c2ccccc2NC(=O)c2nsc3ccccc23)cc1`, the Potency is 20.6 µM (active).

Consider `ClCCN(CCCl)c1ccc(C=Cc2ccncn2)cc1`, for which the max response is -17% (inactive).
